Measured values: PubChem BioAssay AID2551 (National Center for Advancing Translational Sciences (NCATS), 2010)
Out of some 310,000 compounds screened, about 17,000 (5.5%) were called active. Not shown: some 11% with an inconclusive outcome. Calls come from the whole dose curve; as a rule, active = well fitted inhibition curve with a large enough effect; inconclusive = small, poorly fitted or top-dose-only effect, or effect the other way; inactive = no such curve, though single readings can be large or run the other way. The sample as a whole holds a higher share of actives than the screen did.

biological target: Nuclear receptor ROR-gamma (Mus musculus) (UniProt P51450); test: qHTS for inhibitors of ROR gamma transcriptional activity; details: Drosophila S2 Gal4-RORgamma UAS-luciferase reporter, 20 h; series mostly up to 53.6 µM; activity change, negative = inhibition: at the top concentration; note: nearly all actives have a fitted effect of over 60% in size
Source text: NIH Molecular Libraries Probe Production Network [MLPCN] NIH Chemical Genomics Center [NCGC] MLPCN Grant: R03 DA026211-01 Assay Provider: Dan Littman, New York University Assay Overview: The retinoic acid-related orphan receptor (ROR) gamma is a transcription factor that has a central role in the differentiation of Th17 cells, a subset of T helper cells that secrete the inflammatory cytokines IL-17, IL-17F, and IL-22. Th17 cells have been implicated in graft versus host disease, autoimmune disease and asthma. ROR gamma is induced in naive T helper cells in the presence of TGF-beta combined with IL-6, IL-21, or IL-23, and thereafter directs the expression of the Th17 lineage cytokines. To study the mechanism of action of ROR gamma, an insect cell-based assay was screened. This Drosophila Schneider cell line was stably transfected with two vectors: a gene expressing a fusion of the Gal4 DNA binding domain and ROR gamma transactivation domain under the control of the metallothionine promoter and a Photinus luciferase reporter regulated by the Gal4 binding site enhancer, UAS. […] Small molecule inhibitors of ROR gamma activity are detected by a decrease in luciferase reporter activity.
Assay Protocol Summary: For screening, 600 cells in 4 uL/well were dispensed into white solid 1536-well plates (Grenier) using a solenoid-based dispenser. Following transfer of 23 nL compound or DMSO vehicle by a pin tool, the plates were incubated 1 hr at ambient temperature, and 1 uL/well copper sulfate (700 uM final concentration) was added. The plates were centrifuged 15 s at 1000 RPM and incubated 20 hr at ambient temperature. After addition of 1.5 uL Photinus luciferase detection reagent, the plates were incubated 10 min at ambient temperature and then read by an ViewLux (Perkin Elmer) to detect luminescence. Keywords: NIH Roadmap, MLPCN, MLI, MLSMR, qHTS, NCGC, qHTS, nuclear hormone receptor, retinoic acid-related orphan receptor, ROR gamma
% is set by controls: 0 for no effect and ±100 for the full control effect; potency is the fitted concentration of half-maximal effect.

Sequence of Nuclear receptor ROR-gamma (Mus musculus) (P51450 whole entry, looked up, the tested form may be a part): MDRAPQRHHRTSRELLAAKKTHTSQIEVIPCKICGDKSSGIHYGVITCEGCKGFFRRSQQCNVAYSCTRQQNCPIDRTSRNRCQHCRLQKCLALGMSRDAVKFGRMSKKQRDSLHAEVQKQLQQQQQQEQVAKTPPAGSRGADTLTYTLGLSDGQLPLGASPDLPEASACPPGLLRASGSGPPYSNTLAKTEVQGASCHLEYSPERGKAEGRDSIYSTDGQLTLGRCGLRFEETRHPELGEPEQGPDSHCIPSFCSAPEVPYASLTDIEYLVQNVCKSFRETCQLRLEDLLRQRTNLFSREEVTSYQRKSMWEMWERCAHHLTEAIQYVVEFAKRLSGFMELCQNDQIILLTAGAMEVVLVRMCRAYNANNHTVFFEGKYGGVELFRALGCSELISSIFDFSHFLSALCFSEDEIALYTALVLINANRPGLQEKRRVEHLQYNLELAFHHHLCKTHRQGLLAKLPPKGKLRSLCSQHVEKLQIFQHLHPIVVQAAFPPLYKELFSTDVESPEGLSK

Activity change, negative = inhibition, inactive:
C=CCc1c(C)nc2cc(-c3ccccc3)[nH]n2c1=O -22.1%
COc1ccc(N(CC(=O)N2CCCCCC2)S(=O)(=O)c2ccccc2)cc1 2.49%
COc1ccc(-c2c(C#Cc3ccccc3)c3ccccc3n2C)cc1 37.9%
CCOc1ccccc1-c1cc(C(=O)N2CCOCC2)c2ccccc2n1 28.2%
CN(Cc1ccccc1)C(=O)c1ccc(NC2=NC3CS(=O)(=O)CC3S2)cc1 (configuration not stated) -0.867%
Cc1[nH]c(C)c(S(=O)(=O)N2CCC(C)CC2)c1C(=O)N1CCCC1 -11.5%
COc1ccc(S(=O)(=O)NCCOc2ccccc2)cc1F 29.1%
CCCCCn1c(=O)c(C(=O)OCC)c(Cl)c2ccccc21 4.9%
CN(C)c1nc(Nc2ccc(Cl)c(Cl)c2)nc(N(C)C)n1 22%
O=C(NCCc1c[nH]c2ccccc12)C(=O)NCC1CCCO1 (configuration not stated) 27.4%
O=C(c1cccc(Br)c1)N1CCN(C2=NS(=O)(=O)c3ccccc32)CC1 24.5%
O=c1nc(N/N=C/c2ccco2)cn[nH]1 -16.9%
CCCCC(CC(C)O)c1n[nH]c(=S)n1-c1ccccc1 (configuration not stated) 2.91%
CC1=C(C(N)=O)C(c2ccc(Br)cc2)n2ncnc2N1 (configuration not stated) -6.5%
O=C(Nc1cccnc1)c1cc(Cl)ccc1Cl -7.73%
CN(CC1CCCN(CCc2cccc(C(F)(F)F)c2)C1)C(=O)c1ccc2nc[nH]c2c1 (configuration not stated) -10.7%
Cc1ccccc1NC(=S)N(CCCN1CCOCC1)Cc1cccs1 -24.3%
COc1cc2[nH]c(=O)n(CCC(=O)NC3CCN(Cc4ccccc4)CC3)c(=O)c2cc1OC -7.87%
COc1ccc(NC(=O)CC(NC(C)c2ccccc2)C(=O)O)cc1 (configuration not stated) -12.4%
CC(C)(C)c1ccc(C(CC(=O)O)NS(=O)(=O)Cc2ccccc2)cc1 (configuration not stated) 14.4%
NNC(=O)c1nnn(-c2nonc2N)c1CN1CCCC1 -0.125%
COC(=O)c1c(NC(=O)c2ccc(S(=O)(=O)N3CCOCC3)cc2)sc2c1CCN(C(C)C)C2 -7.46%
CCN(CC)CCn1cnc2c1c(=O)[nH]c(=O)n2Cc1ccccc1 26%
COc1ccc(-c2cn(-c3ccc(C)cc3)c(=O)n2CC(=O)Nc2ccc(OC)c(OC)c2)cc1 51%
Cc1ccc(C)c(OCc2cc(C(=O)N3CCN(c4cnccn4)CC3)no2)c1 15.6%
COc1ccc(OC)c(CNC(=O)Cn2nc(C)c3c(C)n(-c4ccc(C)cc4)nc3c2=O)c1 33.3%
Cn1c(SCC(=O)N2CCCC2)nnc1-c1ccc2c(c1)OCO2 3.23%
O=S(=O)(Cc1cc(Cl)nc(-c2cccnc2)n1)c1ccccc1 23.2%
CC(=O)N/C(=N/c1nc(C)cc(C)n1)Nc1ccc(F)cc1F -28.3%
Cc1ccc(C)c(N2CCN(C(=O)CCCCn3c(=O)[nH]c4ccccc4c3=O)CC2)c1 4.13%
O=C(COc1ccccc1)NCCc1nc2ccccc2[nH]1 1.23%
CC(C)NC(=O)CCCn1c(=S)[nH]c2cc3c(cc2c1=O)OCO3 -17.2%
Cc1cccc(N(CC(=O)Nc2ccc(-c3nc4ccc(C)cc4s3)cc2)S(C)(=O)=O)c1 12.6%
O=C(CSCc1ccccc1)Nc1ccccc1 9.06%
Cc1ccc(-c2csc(NC(=O)Cc3cccs3)n2)cc1C 5.64%
COC(=O)C1CCCCN1C(=O)c1ccc(OC2CCN(C(C)=O)CC2)c(OC)c1 (configuration not stated) 0%
CN(CCc1ccccn1)C1CCCN(S(=O)(=O)c2ccccc2Cl)C1 (configuration not stated) 0%
Cc1ccc(C(=O)NC2CCN(C(=O)Nc3ccccc3Cl)CC2)cc1 -3.35%
COc1ccc(C)cc1NC(=O)NCCCCc1ccccc1 33.6%
N#Cc1c(-c2ccccc2)cc(-c2ccccc2)nc1SCC(=O)O 3.5%
CC(C(=O)Nc1ccc(O)c(C(=O)O)c1)N1C(=O)/C(=C/c2cccs2)SC1=S (configuration not stated) -1.15%
O=C(CNC(=O)C1COc2ccccc2O1)N/N=C/c1cc(Br)c(O)c(Br)c1 (configuration not stated) 1.65%
CC(NC(=O)Nc1ccccc1)c1ccccc1 (configuration not stated) -8.38%
COc1ccc(C)cc1N(CC(=O)NC(C)c1ccccc1)S(C)(=O)=O (configuration not stated) 16.1%
O=C(O)C1CCCN1C1=NS(=O)(=O)c2ccccc21 (configuration not stated) -12.2%
CS(=O)(=O)Nc1cccc(C2=NN(C(=O)c3cccc(F)c3)C(c3cccs3)C2)c1 (configuration not stated) 15.3%
Cc1ccc(NS(=O)(=O)c2ccc(-c3coc(C)n3)cc2)c(C)c1 22.6%
O=C(O)c1ccc(/C=N/Nc2nc(N3CCCCC3)nc(N3CCCCC3)n2)cc1 -42.2%
O=C(CN1CCc2cc3c(cc2C1)OCCCO3)Nc1ccccc1 -0.965%
O=C(NC(Cc1ccc(O)cc1)C(=O)O)/C(=C/c1ccccc1)NC(=O)c1ccccc1 (configuration not stated) -2.76%
Cc1nc(=O)c(-c2ccccc2)c(C)n1-c1ccc(Br)cc1 2.1%
CCN(CC)CCCNC(=O)COc1ccc2oc3c(c2c1)CCCC3 6.93%
CC1=C/C(=N\S(=O)(=O)c2ccccc2)C(C(C)C)=CC1=O -9.35%

Potency, active:
CCCCN1CCNC1=S 12.6 µM
COc1ccccc1CNc1ncnc2ccc(-c3c(C)noc3C)cc12 5.01 µM
CCCn1c(C2CCCN2c2nc(-c3ccc(C)cc3)cs2)nc2cc(Cl)c(N3CCCCC3)cc21 (configuration not stated) 10 µM
CCOC(=O)c1c(-c2ccccc2)csc1NC(=S)NC(=O)c1ccccc1 2.82 µM
Cc1ccc(NC(=S)NCc2ccccc2Cl)c(C)c1 6.31 µM
O=C(O)c1cccc(S(=O)(=O)Nc2ccc(O)cc2Sc2nc3ccccc3s2)c1 10 µM
O=S(=O)(NCc1ccccn1)c1ccc(Br)s1 8.91 µM
CC(C)C(=O)NC(=S)Nc1ccccc1F 7.08 µM
COc1ccc2c(-c3ccccc3)cc(SCC(=O)N(C)C3CCS(=O)(=O)C3)nc2c1 (configuration not stated) 10 µM
S=c1[nH]nc(CSCc2ccc(Cl)cc2Cl)n1-c1ccccc1 1.26 µM
O=C(NNC(=S)NC(=O)c1cn(-c2ccccc2)nc1-c1ccccc1)c1ccncc1 2.82 µM
Cc1cccc(NC(=S)NC(=O)c2ccc(Br)o2)c1 2.82 µM
Cc1ccnc2nc(C(=O)Nc3nnc(-c4ccccc4)o3)nn12 11.2 µM
COc1cccc(/C=N/Nc2ncc(C(F)(F)F)cc2Cl)c1O 1.26 µM
